Test results published in PubChem BioAssay AID504444 (National Center for Advancing Translational Sciences (NCATS), 2011).
In all, about 360,000 compounds went through this assay and about 7,500 (2.1%) were called active. Inconclusive results (about 20%) are left out. The sample as a whole holds a higher share of actives than the screen did. A number with no mark means an inactive call. Calls follow the shape of the dose curve; as a rule, active = well fitted inhibition curve with a large enough effect; inconclusive = small, poorly fitted or top-dose-only effect, or effect the other way; inactive = flat fitted curve, though single readings scatter.

test: Nrf2 qHTS screen for inhibitors; details: A549 ARE-Fluc reporter, luciferase luminescence, 18-24 h; series mostly up to 46 µM; activity change, negative = inhibition: at the top concentration; also: nearly all actives have a fitted effect of over 60% in size
Excerpt: NIH Molecular Libraries Probe Production Network [MLPCN]
NIH Chemical Genomics Center [NCGC]
Assay Provider: Shyam Biswal, Johns Hopkins University
Nrf2 is a transcription factor that maintains cellular redox homoestasis and protects cells from xenobiotics. Nrf2 binds to the antioxidant response element (ARE) to induce gene expression of a broad spectrum of genes that encode for antioxidants. […] Finding a small molecule that act as an inhibitor of Nrf2 function would represent a novel therapeutic target that could lead to improvement in survival of patients undergoing chemo- and/or radio- therapy.
This is the Nrf2 activity measured in the luminescent read.
1. Shibata, T., et al., Genetic Alteration of Keap1 Confers Constitutive Nrf2 Activation and Resistance to Chemotherapy in Gallbladder Cancer. Gastroenterology, 2008.
2. Sjoblom, T., et al., The consensus coding sequences of human breast and colorectal cancers. Science, 2006. 314(5797): p. 268-74.
NCGC Assay Protocol Summary:
A concentration-response assay was performed with A549 ARE_Fluc cells which are suspended in 5% FBS OPTI-MEM. Five uL were dispensed into 1536-well white TC-treated plate using the Kalypsys dispenser to achieve a density of 5000 cells/well in all columns except column 1. The plate is incubated at 37deg C at 5% CO2 for 2 hours before 23 nL of compounds are added with the Kalypsys pin tool equipped with a 1,536-pin array containing 10-nL slotted pins (FP1S10, 0.457-mm diameter, 50.8 mm long; V&P Scientific). The control compounds Budesonide and Staurosporine are both added at a concentration of 2mM and Budesonide is also added as a 1:10 titration, starting at 200uM, to achieve dose-response. After an 18-24 hour incubation at 37deg C at 5% CO2, 5ul of medium is added to column 1. Afterwards 1ul of 5x of CellTiter-Fluor (Promega) is added to every well. The plate is then incubated at 37deg C at 5% CO2 for 30 minutes before they are read on the ViewLux (Perkin Elmer) for a fluorescent read Ex=405(10)/Em=525(10) for a 3 second exposure, 2x binning, and high gain. Then 3 uL of 3x BugLite is dispensed into all wells and the plate is incubated at ambient room temperature for 15 minutes. Afterwards another ViewLux read is performed using the clear filter to get a luminescent read with the settings of 40 second exposure, 2x binning, and high gain. Cytotoxicity is assessed through the first fluorescent read and then biochemical activity against Nrf2 is measured in the luminescent read.
% is scaled to controls: 0 for no effect and ±100 for the full control effect; potency is read from the fitted curve at half-maximal effect.

SMILES	activity change, negative = inhibition	Potency
COc1ccc(C2Nc3ccc(NC(=O)COC(C)=O)cc3C(=O)N2Cc2ccccc2)cc1COc1ccc(NC(C)=O)cc1 (stereo not given)	-7.8%	–
Cc1ccc(S(=O)(=O)c2cn(Cc3ccccc3)c3cc(N4CCCC4)c(F)cc3c2=O)c(C)c1	-14.6%	–
CCCCCc1ccc(-c2cn(Cc3ccc4ccccc4c3)nn2)cc1	8.41%	–
CCCOc1ccc(Cc2c(Cl)nc(SC)nc2NC)cc1	–	2.06 µM (active)
COc1ccccc1CNC(=O)CCn1c(=O)sc2ccccc21	-9.65%	–
CCN(CC)C(=O)[C@H]1C[C@H](CC(=O)NCC23CC4CC(CC(C4)C2)C3)C(=O)N2CCc3c([nH]c4cc(CCC(=O)N(C)C)ccc34)[C@]12C	3.36%	–
N/C(=N\OC(=O)Nc1ccc(Cl)c(Cl)c1)c1ncc(C(F)(F)F)cc1Cl	-7.11%	–
CCOC(=O)C1=C(CN2CCc3ccccc32)NC(=O)NC1c1cccc([N+](=O)[O-])c1 (stereo not given)	-21.3%	–
COC(=O)C(C)Sc1nc2c(c(=O)n(C)c(=O)n2C)n1Cc1cccc(C)c1 (stereo not given)	-11.1%	–
CCCc1nc2sc3c(c2c(=O)n1NC(=O)CCCl)CCCC3	–	11.6 µM (active)
COc1cc(CC(=O)Nc2nc(-c3ccc(F)c(F)c3)cs2)cc(OC)c1OC	–	11.6 µM (active)
CCc1cccc2c3c([nH]c12)C(CC)(CC(=O)O)OCC3 (stereo not given)	–	10.3 µM (active)
Cc1cccc(C)c1NC(=O)COC(=O)c1ccccc1O	2%	–
Cc1ccc(C)c(OCC(=O)Nc2sc3c(c2C#N)CCCC3)c1C	3.03%	–
CN(Cc1cnccn1)C(=O)c1cc(COc2cccc(C(F)(F)F)c2)on1	4.98%	–
Cc1oc2ccc(O)c(CN3CCCCC3)c2c1C(=O)Nc1cccc(C(F)(F)F)c1	4.68%	–
COc1cc(/C=N/NC(=O)c2ccoc2C)ccc1OCCN1CCCCC1	-11.7%	–
O=C(CN1C(=O)COc2ccc(S(=O)(=O)N3CCCCCC3)cc21)N1CCN(c2cccc(C(F)(F)F)c2)CC1	0.38%	–
CCCC12CN3CC(CCC)(CN(C1)C3c1c[nH]c3ccc(OC)cc13)C2=O (stereo not given)	-15.7%	–
COc1ccc(NS(=O)(=O)c2ccc(NC(=O)c3ccc(N(C)S(C)(=O)=O)cc3)cc2)cc1	–	16.4 µM (active)

SMILES	activity change, negative = inhibition	Potency
COCCn1c(SCC(=O)N2CCCCCC2)nc2c(c1=O)SCC2	2.1%	–
CCOC(=O)CCC(NC(=O)c1ccc(CNc2nc3cc(C(F)(F)F)ccc3nc2C(=O)OCC)cc1)C(=O)OCC (stereo not given)	-15.4%	–
COc1ccc(COC(=O)c2ccc(Cl)c(S(=O)(=O)N3CCOCC3)c2)cc1F	-8.75%	–
O=C(CN1C(=O)NC2(CCCCCC2)C1=O)NCc1ccc(F)cc1	-6.21%	–
NC(=O)c1ncn([C@@H]2O[C@H](CNCc3cnc(N4CCOCC4)s3)[C@@H](O)[C@H]2O)n1	-1.58%	–
O=C(Nc1nnc(SCc2ccc(Cl)cc2Cl)s1)C1COc2ccccc2O1 (stereo not given)	-3.38%	–
CCOC(=O)c1c(-c2ccccc2)oc2ccc(OCC(N)=O)cc12	-6.02%	–
C#CCOCCOCCOCCNc1nc(N2CCN(C(=O)Cn3cc(CCO)nn3)CC2)nc(N2CCN(C(=O)[C@H](CCCCN)n3cc(CCCC)nn3)CC2)n1	6.59%	–
CCN1CCC(O)(/C=C/c2ccc(C)cc2)C(C(=O)/C=C/c2ccc(C)cc2)C1 (stereo not given)	-22.3%	–
Cc1cccc(CSc2nc3ccncc3n2Cc2ccc(C(=O)O)cc2)c1	6.25%	–
Cc1ccc(C)c(N2CCN(C(=O)CN3C(=O)COc4ccc(S(=O)(=O)N5CCCCCC5)cc43)CC2)c1	6.28%	–
CCn1c(C(=O)Nc2cc(Cl)ccc2C)cc2sc(Cl)cc21	-1.64%	–
COc1ccc2ccccc2c1/C=N/NC(=O)c1cc(C)[nH]n1	10.1%	–
CCN(CC)S(=O)(=O)c1ccc(N(C)Cc2ccc(C(F)(F)F)cc2)nc1	–	18.4 µM (active)
COc1cccc(C2C(C(=O)Nc3ccc(C)cc3C)=C(C)Nc3c(C(=O)Nc4ccccc4)cnn32)c1 (stereo not given)	10.7%	–
CSc1nc(-c2ccccc2)nc(C(Cl)Cl)n1	–	23.1 µM (active)
Cc1ccc(S(=O)(=O)c2c(COC(=O)c3cccc(Cl)c3)c(-c3ccccc3)nn2C)cc1	4.27%	–
Cc1ccc(C(=O)NNC(=O)c2ccncc2)cc1S(=O)(=O)N1CCCCC1	-7.77%	–
Cc1cc(C(=O)OCC(=O)Nc2nnc(C(C)C)s2)c2ccccc2n1	-6.29%	–
COc1cc(/C=C/C(=O)OCC(=O)N2CCOCC2)ccc1OCC#N	9.99%	–

SMILES	activity change, negative = inhibition	Potency
O=C(CC(O)(C(F)(F)F)C(F)(F)F)Nc1ccc(Cl)c(Cl)c1	–	2.91 µM (active)
CCCCOc1ccc(CN2C(=O)C(=O)c3cc(Br)cc(C)c32)cc1OC	-12.3%	–
C=CCOC(=O)c1ccccc1C(=O)OCC=C	0.689%	–
COc1ccccc1Nc1c2c(nc3ccc(NC(=O)/C=C/c4cc(OC)c(OC)c(OC)c4)cc13)CCCC2	4.54% [at 9.27 µM]	–
CC[n+]1cc(C)ccc1/C=C/c1ccc(N(C)C)cc1	–	4.11 µM (active)
CCN(CC)c1ccc(NC(=O)CN2C(=O)c3cccnc3Oc3ccc(Cl)cc32)c(C)c1	-2.21%	–
O=C(CNS(=O)(=O)c1ccccc1)N1CCN(C(=O)c2ccco2)CC1	12.4%	–
O=C(C1CCN(S(=O)(=O)c2cccs2)CC1)N1CCCCCC1	19.6%	–
CCN1/C(=C/C(=S)Nc2ccccc2)Sc2ccccc21	–	6.51 µM (active)
Cc1cc(C)cc(NS(=O)(=O)c2cc3c(cc2C)NC(=O)CO3)c1	18.1%	–
CCc1cc2c(NC(Cc3ccccc3)C(=O)O)ncnc2s1 (stereo not given)	-4.74%	–
Cc1cccc(N=C2NC(=O)/C(=C/c3cn(C)c4ccccc34)S2)c1	–	14.6 µM (active)
COc1ccc(S(=O)(=O)N(C)C[C@H]2Oc3c(NC(=O)Nc4ccc5c(c4)OCO5)cccc3C(=O)N([C@H](C)CO)C[C@@H]2C)cc1	-10.5%	–
COc1ccc(CCNc2nc(-c3ccc(Cl)cc3)cc(C(F)(F)F)n2)cc1OC	-14.7% [at 9.27 µM]	–
CCN(CC)S(=O)(=O)c1ccc(NC(=O)c2cnc(C)cn2)cc1	-2.49%	–
Cc1ccc(-n2c(SCC(=O)N3c4ccccc4Sc4ccccc43)nnc2-c2ccncc2)cc1	4.11%	–
O=C1C=C(c2ccnc3cc(Cl)ccc23)C[C@@H](c2ccc3c(c2)OCO3)C1	–	9.2 µM (active)
Cc1cc2c(cc3c(SCc4cccc(Cl)c4)nnc(C)n32)o1	-20.9%	–
O=C(CN1CCN(C(=S)NC2CCCC2)CC1)Nc1ccc(Oc2ccccc2)cc1	–	16.4 µM (active)
COc1ccc(C(=O)N(Cc2ccccc2)Cc2ccc(OC)c(COc3ccc(NC(C)=O)cc3)c2)c(O)c1	1.88%	–
